Source: PubChem BioAssay AID720664 (National Center for Advancing Translational Sciences (NCATS), 2013)
Inconclusive results are not listed. The source made the active and inactive calls. Calls come from the whole dose curve; as a rule, active = well fitted inhibition curve with a large enough effect; inconclusive = small, poorly fitted or top-dose-only effect; inactive = flat fitted curve, though single readings scatter.

Target: Galactokinase (Homo sapiens) (UniProt P51570)
Assay: qHTS for Inhibitors of Human Galactokinase (GALK): SAR round 3
Settings: ADP detection luminescence, 1 h; series mostly up to 57.5 µM
Text: Inherited deficiency of galactose-1-phosphate uridyltransferase (GALT) can result in a potentially lethal disorder called Classic Galactosemia (OMIM 230400). Several lines of evidence indicate that an elevated level of galactose-1-phosphate (gal-1-p), the product of galactokinase (GALK), is a major, if not sole, pathogenic mechanism in patients with classic galactosemia. Therefore, finding inhibitors of GALK is a potential novel therapy for this inherent metabolic disease and is the long term goal of this project. Active compounds observed in the qHTS GALK assay (AID: 1868) were cherry picked and re-screened for validation. GALK (provided by Kent Lai) was assayed using ATP and D-(+)-Galactose (Sigma-Aldrich cat# G0750) as substrates. Promega ADP-Glo technology was used to detect the ADP product formed after the kinase reaction. Kinase reactions with and without GALK were used as negative and positive controls together with Protein Tyrosine Phosphatase CD45 inhibitor (EMD Bioscience cat# 540215) which is shown to inhibit GALK activity. Decrease in activity corresponds to inhibition of the enzyme, the desired outcome for this assay. NIH Molecular Libraries Probe Production Network [MLPCN] NIH Chemical Genomics Center [NCGC] Grant: MH085689-01 PI Name: Kent Lai, University of Utah
Three uL/well of ATP-buffer solution (35 uM ATP, 20mM HEPES pH8.0, 5 mM MgCl2, 60 mM NaCl, 1 mM DTT, 0.01% BSA final concentration) was dispensed into 1536-well, assay plates (Greiner, solid white medium-binding plates) with Aurora Discovery BioRAPTR Flying Reagent Dispenser (FRD; Beckton-Dickenson). Compound and control solution (23 nL) was transferred to the assay plate using the Kalypsys 1536-pin tool apparatus. One uL/well GALK-galactose solution (5 nM GALK, 100 uM galactose, 20 mM HEPES pH8.0, 5 mM MgCl2, 60 mM NaCl, 1 mM DTT, 0.01% BSA final concentration) was then added using the FRD yielding a total kinase reaction volume of 4 uL/ well. After 1 hour of room temperature incubation, 4 uL Kinase-Glo Plus reagent was added for a final assay volume of 8 uL/well. Luminescence was detected with the ViewLux plate reader (Perkin Elmer, Waltham, MA) after 2 min incubation using a 1 sec exposure time and 2x binning.

Chain of Galactokinase (Homo sapiens) (P51570 whole entry, looked up): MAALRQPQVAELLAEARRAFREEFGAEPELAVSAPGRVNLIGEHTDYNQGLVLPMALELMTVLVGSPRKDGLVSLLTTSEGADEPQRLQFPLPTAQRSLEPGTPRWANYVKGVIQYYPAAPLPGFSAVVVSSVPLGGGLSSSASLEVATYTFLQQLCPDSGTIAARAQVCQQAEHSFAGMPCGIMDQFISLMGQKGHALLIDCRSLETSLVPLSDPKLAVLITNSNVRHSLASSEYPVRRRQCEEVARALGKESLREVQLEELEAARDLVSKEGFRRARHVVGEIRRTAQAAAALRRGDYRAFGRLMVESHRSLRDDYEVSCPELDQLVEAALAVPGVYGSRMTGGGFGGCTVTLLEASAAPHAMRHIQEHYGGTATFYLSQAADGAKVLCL

Potency, inactive:
CCOC(=O)c1cnc(NC2=NC(c3ccccc3Cl)C3=C(CCCC3=O)N2)o1 (stereo not given), CC1=C(C(=O)Nc2ccc(Cl)cc2)C(c2ccccc2Br)N=C(Nc2nc3ccccc3o2)N1 (stereo not given), CC1=C(C(=O)c2ccccc2)C(c2ccccc2Cl)N=C(Nc2nc3ccccc3o2)N1 (stereo not given), CNC(=O)C1=C(C)NC(Nc2nc3ccccc3o2)=NC12CCCC2, Cc1nc(NC2=NC(c3ccccc3Cl)C3=C(CCCC3=O)N2)oc1C (stereo not given), O=C1CCCC2=C1C(c1ccccc1Cl)N=C(Nc1ncc(-c3ccccc3)o1)N2 (stereo not given), Cc1ccc(C2N=C(Nc3nc4ccccc4o3)NC3=C2C(=O)CCC3)s1 (stereo not given), O=C1CCCC2=C1C(c1[nH]ncc1Cl)N=C(Nc1ccccn1)N2 (stereo not given), O=C1CCCC2=C1C(c1ccc(Cl)cc1)N=C(Nc1nc3ccccc3o1)N2 (stereo not given), O=C1NC2=C(C(=O)CCC2)C(c2ccccc2Cl)N1 (stereo not given), O=C1CCCC2=C1C(c1cccc(F)c1)N=C(Nc1nc3ccccc3o1)N2 (stereo not given), CC(C)CN1CC2=C(C1=O)C(c1ccccc1Cl)N=C(Nc1nc3ccccc3o1)N2 (stereo not given), O=C1CCCC2=C1C(c1c(Cl)cccc1Cl)N=C(Nc1nc3ccccc3o1)N2 (stereo not given), CC1=C(C(=O)Nc2nc3ccccc3s2)C(c2[nH]ncc2Cl)N=C(Nc2nc3ccccc3o2)N1 (stereo not given), O=C1CCCC2=C1C1(CCCC1)N=C(Nc1nc3ccccc3n1Cc1ccccc1)N2, O=C1CCCC2N=C(Nc3nc4ccccc4o3)CC(c3ccccc3Cl)C12 (stereo not given), O=C1CCCC2=C1C(c1cccnc1Br)N=C(Nc1nc3ccccc3o1)N2 (stereo not given), O=C1CCCC2=C1C(c1[nH]ncc1Cl)N=C(Nc1nc3cc([S+](=O)([O-])N4CCCC4)ccc3o1)N2 (stereo not given), O=C1CCCC2=C1C(c1cccc(C(F)(F)F)c1)N=C(Nc1nc3ccccc3o1)N2 (stereo not given), O=C1CCCC2=C1C(c1[nH]ncc1Cl)N=C(Nc1nc3c(Cl)cccc3o1)N2 (stereo not given), O=C1CCCC2CC(Nc3nc4ccccc4o3)CC(c3ccccc3)C12 (stereo not given), O=C1CCCC2=C1C(c1cccc(Cl)c1)N=C(Nc1nc3ccccc3o1)N2 (stereo not given), COc1cccc2nc(Nc3nc4ccccc4o3)nc(-c3ccccc3Cl)c12, CN(C)c1ccc(C2N=C(Nc3nc4ccccc4o3)NC3=C2C(=O)CCC3)cc1 (stereo not given), O=C1CCCC2=C1C(c1[nH]ncc1Cl)N=C(Nc1nc3ccccc3s1)N2 (stereo not given), O=C1CCCC2=C1C(c1[nH]ncc1Cl)N=C(Nc1nc3cc(Cl)ccc3o1)N2 (stereo not given), O=C1CCCC2=C1C(c1[nH]ncc1Cl)N=C(Nc1nc3cc([S+](=O)([O-])N4CCOCC4)ccc3o1)N2 (stereo not given), CC1(C)CC(=O)C2=C(C1)NC(Nc1nc3ccccc3o1)=NC21CCCC1, COc1ccccc1NC(=O)C1=C(C)NC(Nc2nc3ccccc3o2)=NC1c1ccccc1Br (stereo not given), N#CC1=C(Nc2nc3ccccc3o2)OC2=C(C(=O)CCC2)C1c1[nH]ncc1Cl (stereo not given), O=C1CCCC2=C1C(c1[nH]ncc1Cl)N=C(Nc1nc3c(Br)cccc3o1)N2 (stereo not given), O=C1CCCC2=C1C(c1[nH]ncc1Cl)N=C(Nc1nc3cccc(Cl)c3o1)N2 (stereo not given), Nc1ncc(S(=O)(=O)N2CCOCC2)s1, Cc1noc(C)c1S(=O)(=O)Nc1ccc(C(=O)Nc2ccc(OC(F)(F)F)cc2)cc1, COC(=O)c1ccc2nc(NC3=NC(c4[nH]ncc4Cl)C4=C(CCCC4=O)N3)oc2c1 (stereo not given), CC1=C(C(=O)Nc2nc3ccccc3s2)C2(CCCC2)N=C(Nc2nc3ccccc3o2)N1, Cc1ccc(C2N=C(Nc3nc4ccccc4o3)NC3=C2C(=O)CCC3)cc1 (stereo not given)

Potency, active:
Cc1ccc2oc(NC3=NC(c4ccccc4Cl)C4=C(CCCC4=O)N3)nc2c1 (stereo not given) 6.11 µM, O=C1CCCC2=C1C1(CCSC1)N=C(Nc1nc3ccccc3o1)N2 (stereo not given) 19.3 µM, O=C1CCCC2=C1C(c1ccccc1Br)N=C(Nc1nc3ccccc3o1)N2 (stereo not given) 6.11 µM
